Test results as given in PubChem BioAssay (Tox21).
Inconclusive results are not listed. Activity calls are given as the source filed them. Unless noted, calls follow the shape of the dose curve; as a rule, active = well fitted curve in the direction sought with a large enough effect in the repeat runs; inconclusive = weak or mixed curves; inactive = no such curve, though single readings can be large; an effect the other way counts as inactive or inconclusive.

Tests used:
[1] = A CellTox Green Cytotoxicity Assay to monitor cytotoxicity in HepG2 cells - 8 hour (AID 1224890); also: nearly all actives have a fitted effect of over 45% in size
In short: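 HepG2 cells were seeded together with the CellTox Green dye at 600 cells/well, left 5 h at 37 C/5% CO2, then given compounds in DMSO. Fluorescence from dye bound to dead-cell DNA was read repeatedly over 40 h of treatment at 37 C.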

[2] = qHTS assay to identify small molecule antagonists of the estrogen receptor alpha (ER-alpha) signaling pathway using the BG1 cell line in the presence of 0.1 nM 17-beta-estradiol - cell viability counter screen (AID 1259241); also: nearly all actives have a fitted effect of over 40% in size
In short: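 Cells were plated and left 24 hr, compounds in DMSO were pinned in, 17beta-estradiol was added to 0.1 nM final, and after 22 hr CellTiter-Fluor reagent was added for 30 min before fluorescence was read.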

[3] = qHTS assay to identify small molecule antagonists of the androgen receptor (AR) signaling pathway using the MDA cell line in the presence of 0.5 nM R1881 - cell viability counter screen (AID 1259242); also: nearly all actives have a fitted effect of over 45% in size
In short: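 MDA-kb2 cells (human breast carcinoma, stably carrying MMTV-luciferase reporter) were exposed to compounds with 0.5 nM R1881 (final) for 16 hr at 37C, 0% CO2; viability then read as live-cell protease fluorescence (CellTiter-Fluor, 30 min) in the same wells.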

[4] = qHTS assay to identify small molecule phospholipidosis (PLD) inducers (AID 1259344; active = well fitted curve in the direction sought with a large enough effect; an effect the other way counts as inactive or inconclusive)
In short: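 HepG2 cells, 900/well, treated with compound plus LipidTOX Red for 24 h at 37 C; amiodarone positive and DMSO negative controls. Fixed with paraformaldehyde/Hoechst, then high-content imaging scored LipidTOX pit count and integrated intensity per well and per cell.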

[5] = qHTS assay to identify small molecule HDAC inhibitors (AID 1259364); also: top concentration of the series differs between compounds; nearly all actives have a fitted effect of over 45% in size
In short: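 Wild-type HCT-116 cells were plated overnight, exposed to compounds for 2 h at 37 °C, then given HDAC-Glo class I/II luminogenic reagent for 30 min at room temperature before luminescence was read.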

[6] = qHTS assay to identify small molecule HDAC inhibitors - cell viability counter screen (AID 1259365); also: series mostly up to about 92 µM; nearly all actives have a fitted effect of over 50% in size
In short: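 Counter screen in wild-type HCT-116 cells: compounds dissolved in DMSO are pin-transferred onto overnight-plated cells and left 2hr at 37C. ATP-based CellTiter-Glo luminescence then measures viable cells.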

[7] = qHTS assay to identify small molecule agonists of the sonic hedgehog signaling (Shh) pathway - cell viability counter screen (AID 1259366); also: nearly all actives have a fitted effect of over 50% in size
In short: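 Cells are plated at 2,000 per well and left 4hr at 37C, 5% CO2 before compound addition. After 23hr of treatment, CellTiter-Fluor reagent is added for 1hr at 37C and fluorescence is measured.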

[8] = qHTS assay to identify small molecule antagonists of the sonic hedgehog signaling (Shh) pathway - cell viability counter screen (AID 1259367); also: nearly all actives have a fitted effect of over 55% in size
In short: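 NIH/3T3-derived Gli1-Luc reporter cells, 2,000/well, plated 4 hr before compound addition, then stimulated with conditioned medium for 24 hr at 37C. Viability measured in the same wells by CellTiter-Fluor fluorescence, reagent added at 23 hr for 1 hr.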

[9] = qHTS assay to identify small molecule agonists of the sonic hedgehog signaling (Shh) pathway (AID 1259368; calls by dose curve; also: series mostly up to about 92 µM; nearly all actives have a fitted effect of over 15% in size)
In short: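 NIH/3T3-derived 3T3Gli1-Luc cells carrying a stably integrated Gli1 response element–firefly luciferase reporter were plated, left 4 hr at 37 C, then given compounds in DMSO for 24 hr. Luminescence was read 30 min after adding luciferase reagent.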

[10] = qHTS assay to identify small molecule antagonists of the sonic hedgehog signaling (Shh) pathway (AID 1259369; calls by dose curve; also: nearly all actives have a fitted effect of over 45% in size)
In short: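 NIH/3T3-derived 3T3Gli1-Luc cells with stably integrated Gli1-Luc reporter were preincubated 4hr at 37 C, then given compounds in DMSO plus Shh conditioned medium and incubated 24hr. Firefly luciferase luminescence read after 30min reagent at room temperature.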

[11] = target: Estrogen receptor beta (Homo sapiens) (UniProt Q92731); assay: qHTS assay to identify small molecule agonists of the estrogen receptor beta (ER-beta) signaling pathway (AID 1259377; active = well fitted activation curve with a large enough effect in the signal ratio in the repeat runs, not every such curve was filed as active; the % refers to the signal ratio)
In short: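 Agonist mode cell assay in GripTite HEK293T cells expressing an ER-beta fusion that drives beta-lactamase from an Upstream Activator Sequence; 16 hr compound exposure at 37C, then 2 h LiveBLAzer B/G FRET substrate at room temperature, fluorescence read-out.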

[12] = target: Estrogen receptor beta (Homo sapiens) (UniProt Q92731); assay: qHTS assay to identify small molecule antagonists of the estrogen receptor beta (ER-beta) signaling pathway (AID 1259378; active = well fitted inhibition curve with a large enough effect in the signal ratio in the repeat runs, not every such curve was filed as active; the % refers to the signal ratio)
In short: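 ER-beta-UAS-bla HEK293T cells in 2% charcoal-stripped FBS medium treated with compound plus 1nM final 17-beta-estradiol for 16 hr at 37C. Beta-lactamase reporter read by FRET substrate fluorescence after 2 hours at room temperature.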

[13] = qHTS assay to identify small molecule agonists of the estrogen receptor beta (ER-beta) signaling pathway - cell viability counter screen (AID 1259380); also: nearly all actives have a fitted effect of over 30% in size
In short: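 ER-beta-UAS-bla HEK293T cells in medium with 2% charcoal-stripped FBS were preincubated 6 hr at 37C, dosed with compound in DMSO for 16 hr, then after the bla read, CellTiter-Glo was added for 30 min at room temperature; luminescence recorded.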

[14] = qHTS assay to identify small molecule antagonists of the estrogen receptor beta (ER-beta) signaling pathway - cell viability counter screen (AID 1259382); also: series mostly up to about 92 µM; nearly all actives have a fitted effect of over 55% in size
In short: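 ER-beta-UAS-bla HEK293T cells (2,000/well, 2% charcoal-stripped FBS) were pre-incubated 6 hr at 37C, then given compound plus 1nM final 17-beta-estradiol for 16 hr. Viability was read in the same wells by CellTiter-Glo luminescence after 30 min at room temperature.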

[15] = qHTS assay to identify small molecule agonists or antagonists of the thyroid stimulating hormone receptor (TSHR) signaling pathway - wild type cell line counter screen (AID 1259384; calls by dose curve)
In short: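 Wild-type Hek293 cells, 800/well, 18 h at 37C, then compound with Ro20-1724 for 30 min RT. cAMP by HTRF (cAMP-d2/anti-cAMP cryptate), 1 h RT, fluorescence read. 15 concentrations, triplicates.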

[16] = target: Estrogen receptor (Homo sapiens) (UniProt P03372); assay: qHTS assay to identify small molecule antagonists of the estrogen receptor alpha (ER-alpha) signaling pathway using the BG1 cell line in the presence of 0.1 nM 17-beta-estradiol (AID 1259244); also: nearly all actives have a fitted effect of over 50% in size
In short: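 VM7Luc4E2 cells (endogenous full-length ER-alpha, stable 4xERE-luciferase) were grown 5 days in phenol red-free medium with charcoal-stripped FBS, then exposed 22 h at 37C to compounds plus 0.1 nM (final) 17beta-estradiol; ONE-Glo luminescence read-out.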

[17] = qHTS assay to identify small molecule agonists of the androgen receptor (AR) signaling pathway in the presence of an antagonist - cell viability counter screen (AID 1259379); also: series mostly up to about 92 µM; nearly all actives have a fitted effect of over 25% in size
In short: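 MDA-kb2 human breast carcinoma cells (stable MMTV-luciferase, AR/GR responsive) were seeded 3,000 cells/well, pre-incubated 5 hr at 37C without CO2, then given 3.0uM nilutamide and compounds at 15 concentrations for 16 hr. Viability was read by CellTiter-Fluor fluorescence.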

[18] = target: Androgen receptor (Homo sapiens) (UniProt P10275); assay: qHTS assay to identify small molecule agonists of the androgen receptor (AR) signaling pathway in the presence of an antagonist (AID 1259381; calls by dose curve; also: nearly all actives have a fitted effect of over 15% in size)
In short: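 MDA-kb2 human breast carcinoma cells carrying an MMTV-luciferase reporter (AR- and GR-responsive) were treated with compounds at 15 concentrations plus 3.0uM final nilutamide for 16hr at 37C without CO2; luminescence was read after ONE-Glo addition.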

[19] = target: Estrogen receptor (Homo sapiens) (UniProt P03372); assay: qHTS assay to identify small molecule agonists of the estrogen receptor alpha (ER-alpha) signaling pathway in the presence of an antagonist (AID 1259383; calls by dose curve; also: top concentration of the series differs between compounds; nearly all actives have a fitted effect of over 15% in size)
In short: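 VM7Luc4E2 cells (endogenous full-length ER-alpha, 4×ERE-luciferase) were precultured 5 days in phenol red-free medium with 10% charcoal-stripped FBS, given 10.0nM ICI-182,780 (final), then treated with compounds at 15 concentrations for 22hr at 37C; luminescence read with ONE-Glo.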

Measured: Potency

Sequence of Estrogen receptor (Homo sapiens) (P03372 whole entry, looked up): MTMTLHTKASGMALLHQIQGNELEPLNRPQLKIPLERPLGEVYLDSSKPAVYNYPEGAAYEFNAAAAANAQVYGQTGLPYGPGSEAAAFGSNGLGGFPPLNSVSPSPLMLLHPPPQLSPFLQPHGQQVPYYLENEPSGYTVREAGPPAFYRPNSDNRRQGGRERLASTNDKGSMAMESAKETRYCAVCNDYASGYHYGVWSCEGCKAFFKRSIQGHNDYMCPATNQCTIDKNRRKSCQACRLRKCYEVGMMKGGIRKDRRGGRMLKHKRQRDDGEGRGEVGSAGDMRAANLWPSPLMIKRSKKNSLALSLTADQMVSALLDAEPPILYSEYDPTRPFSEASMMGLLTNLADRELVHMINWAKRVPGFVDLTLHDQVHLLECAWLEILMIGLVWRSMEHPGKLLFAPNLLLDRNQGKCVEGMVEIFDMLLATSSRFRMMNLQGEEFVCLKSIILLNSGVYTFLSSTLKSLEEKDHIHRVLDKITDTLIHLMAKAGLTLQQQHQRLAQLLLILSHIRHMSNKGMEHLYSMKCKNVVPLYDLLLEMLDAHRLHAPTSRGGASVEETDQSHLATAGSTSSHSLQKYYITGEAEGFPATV
Sequence of Estrogen receptor beta (Homo sapiens) (Q92731 whole entry, looked up, the tested form may be a part): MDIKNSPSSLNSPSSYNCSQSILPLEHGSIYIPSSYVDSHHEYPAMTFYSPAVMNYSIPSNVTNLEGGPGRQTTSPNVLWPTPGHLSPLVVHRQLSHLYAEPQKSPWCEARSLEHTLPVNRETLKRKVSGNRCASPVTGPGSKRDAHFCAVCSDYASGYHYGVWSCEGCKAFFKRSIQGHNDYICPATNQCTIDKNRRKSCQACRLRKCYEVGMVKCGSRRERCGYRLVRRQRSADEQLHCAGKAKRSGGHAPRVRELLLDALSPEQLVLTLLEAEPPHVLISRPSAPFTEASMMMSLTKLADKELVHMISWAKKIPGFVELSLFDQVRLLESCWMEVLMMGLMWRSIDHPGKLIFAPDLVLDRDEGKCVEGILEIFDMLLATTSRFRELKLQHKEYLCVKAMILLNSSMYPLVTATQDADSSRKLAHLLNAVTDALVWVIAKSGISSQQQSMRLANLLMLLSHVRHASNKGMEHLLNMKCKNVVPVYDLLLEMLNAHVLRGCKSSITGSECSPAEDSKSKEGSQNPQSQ
Sequence of Androgen receptor (Homo sapiens) (P10275 whole entry, looked up): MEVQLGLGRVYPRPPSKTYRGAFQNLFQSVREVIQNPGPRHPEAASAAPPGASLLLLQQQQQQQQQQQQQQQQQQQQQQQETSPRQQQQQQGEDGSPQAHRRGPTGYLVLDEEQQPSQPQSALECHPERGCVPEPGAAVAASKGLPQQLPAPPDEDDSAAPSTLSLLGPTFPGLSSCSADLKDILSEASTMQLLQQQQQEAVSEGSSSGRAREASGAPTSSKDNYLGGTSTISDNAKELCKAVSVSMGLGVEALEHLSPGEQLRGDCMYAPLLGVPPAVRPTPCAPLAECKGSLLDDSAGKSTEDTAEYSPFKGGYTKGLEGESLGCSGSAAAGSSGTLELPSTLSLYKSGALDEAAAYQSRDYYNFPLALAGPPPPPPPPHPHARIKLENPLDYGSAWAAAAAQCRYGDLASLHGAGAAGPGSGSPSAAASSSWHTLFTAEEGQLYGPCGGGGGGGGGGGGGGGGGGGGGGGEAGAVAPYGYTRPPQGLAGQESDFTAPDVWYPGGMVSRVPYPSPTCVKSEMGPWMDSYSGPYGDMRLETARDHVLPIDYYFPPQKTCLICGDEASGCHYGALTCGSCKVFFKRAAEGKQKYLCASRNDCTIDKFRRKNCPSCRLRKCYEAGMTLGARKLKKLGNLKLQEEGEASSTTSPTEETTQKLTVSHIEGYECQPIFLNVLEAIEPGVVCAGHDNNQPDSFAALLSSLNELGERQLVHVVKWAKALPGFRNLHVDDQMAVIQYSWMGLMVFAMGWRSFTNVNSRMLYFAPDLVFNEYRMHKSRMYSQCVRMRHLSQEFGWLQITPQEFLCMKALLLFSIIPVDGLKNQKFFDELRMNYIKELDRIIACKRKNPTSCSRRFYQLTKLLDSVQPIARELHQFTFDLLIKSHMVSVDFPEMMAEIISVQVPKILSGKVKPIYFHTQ

COc1ccc(CN(CCN(C)C)c2ncccn2)cc1
not listed: [16] | [17] | [18] | [19]
inactive: all other assays above

COC(=O)Cc1cccc2ccccc12
not listed: [4] | [8] | [11] | [12] | [13]
inactive: all other assays above

CC(CN=Cc1ccccc1O)N=Cc1ccccc1O (stereo unspecified)
not listed: [4] | [16] | [18] | [19]
inactive: all other assays above

SCCOCCOCCS
not listed: [4] | [9] | [11] | [12] | [13] | [15] | [17] | [18]
inactive: all other assays above

C/C=C1\[C@H]2C=C(C)C[C@]1(N)c1ccc(=O)[nH]c1C2
not listed: [16] | [18] | [19]
inactive: all other assays above

CC(=O)OCC(=O)[C@@]1(O)CC[C@H]2[C@@H]3CCC4=CC(=O)C=C[C@]4(C)[C@@]3(F)[C@@H](O)C[C@@]21C
not listed: [16] | [18] | [19]
inactive: all other assays above

Cc1ccc(S(=O)(=O)NC(=O)NC2CCCC2)cc1
not listed: [11] | [12] | [16] | [18] | [19]
inactive: all other assays above

CC(=O)Nc1cccc(N)c1
not listed: [4] | [8] | [18]
inactive: all other assays above

CCOC(C)OCC
not listed: [15] | [16] | [18] | [19]
inactive: all other assays above

C[C@H](CN1CCCC1)C(=O)c1ccc(C(F)(F)F)cc1
not listed: [13] | [16] | [18] | [19]
inactive: all other assays above

CC(C)C/C=C(\C=O)c1ccccc1
not listed: [4] | [7] | [8] | [11] | [12] | [18]
inactive: all other assays above

C1CCN(CN2CCCCC2)CC1
not listed: [4] | [8] | [18]
inactive: all other assays above

C=CCCC
not listed: [4] | [8] | [15] | [18]
inactive: all other assays above
